Assay results published in PubChem BioAssay.
Calls of active or inactive are those of the source.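 The calls were made as follows: active = compounds whose cell count with miR-34 switched on is under 0.7 times the count with it off; inactive = the rest.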

Experiment: sensitizers of A549 cells to miR-34 induction, primary screen, imaging, A549 dox-inducible miR-34, nuclei and caspase counts (AID 1347080); also: test concentration not given here
Conditions: A549 miR-34 inducible, Hoechst nuclei count, 48 h
[1] = stronger effect = lower value, cell number ratio, induced over uninduced
[2] = measured here: relative caspase fold change +Dox/-Dox
[3] = measured here: total cells with miR-34 induction, stronger effect = lower value
[4] = measured here: total cells without miR-34 induction

SMILES | fold change [1] | fold change [2] | cell count [3] | cell count [4]
O=C(O)CCC/C=C\C[C@H]1[C@@H](O)CC(=O)[C@@H]1/C=C/[C@@H](O)CCc1ccccc1 | 0.982 (inactive) | 1.03 | 5860 | 5960
CCCCC[C@@](C)(O)/C=C/[C@@H]1C(C/C=C\CCCC(=O)O)[C@@H](O)C[C@H]1O (stereo not given in full) | 0.939 (inactive) | 1.76 | 6110 | 6510
CCCCCCCCCCCCCCCCOC[C@H](COP(=O)([O-])OCC[N+](C)(C)C)OCC | 0.91 (inactive) | 1.05 | 5080 | 5580
CCCCC(C)(C)[C@H](O)/C=C/[C@H]1CCC(=O)[C@@H]1C/C=C\CCCC(=O)O | 0.973 (inactive) | 1.01 | 6270 | 6450
CC/C=C\C/C=C\C/C=C\C/C=C\CCCCCCC(=O)OCC | 0.858 (inactive) | 2.1 | 5560 | 6480
CCCCCCCCCCCCCCCCCCCCCCC(=O)OCC | 0.908 (inactive) | 0.513 | 4740 | 5220
COc1ccc2cc(CC(=O)O)ccc2c1 | 0.964 (inactive) | 1.2 | 5630 | 5840
N#Cc1cc2c(OCC(O)CN3CCN(C(c4ccccc4)c4ccccc4)CC3)cccc2[nH]1 (stereo not given) | 0.956 (inactive) | 1.38 | 1480 | 1550
CCCCC(C)(C)[C@H](O)/C=C/[C@H]1C=CC(=O)[C@@H]1C/C=C\CCCC(=O)O | 0.967 (inactive) | 1.18 | 5990 | 6200
O=C(O)COc1ccc(C(=O)c2cccs2)c(Cl)c1Cl | 0.964 (inactive) | 0.701 | 5800 | 6010
CC(C(=O)Nc1cccc(N=Cc2c(O)ccc3ccccc23)c1)c1ccccc1 (stereo not given) | 0.971 (inactive) | 1.6 | 5970 | 6150
c1ccc2c(NCCCCCCCNc3c4c(nc5ccccc35)CCCC4)c3c(nc2c1)CCCC3 | 1.06 (inactive) | 0.663 | 4480 | 4230
CC(=O)O[C@@]12CO[C@@H]1C[C@H](O)[C@@]1(C)C(=O)[C@H](OC(=O)O)C3=C(C)[C@@H](OC(=O)[C@H](O)[C@@H](NC(=O)c4ccccc4)c4ccccc4)C[C@@](O)([C@@H](OC(=O)c4ccccc4)C12)C3(C)C (stereo not given in full) | 1.13 (inactive) | 0.603 | 1340 | 1180
CCCCC(C)(C)[C@H](O)/C=C/[C@H]1C(=O)C[C@H](O)[C@@H]1C/C=C\CCCC(=O)O | 1.04 (inactive) | 0.943 | 5440 | 5250
CCCCC1C(=O)CC[C@H]2[C@@H]1CC(=O)[C@@H]2CCCCCCC(=O)O (stereo not given in full) | 0.957 (inactive) | 0.967 | 5230 | 5460
CCCCC[C@](C)(O)/C=C/[C@H]1[C@H](O)CC(=O)[C@@H]1C/C=C\CCCC(=O)O | 0.915 (inactive) | 1.22 | 5410 | 5910
OCCC/C=C/c1ccccc1 | 0.953 (inactive) | 1.17 | 5920 | 6210
CCCCCCCCCCCCCCCCC/C=C/C(=O)O | 0.976 (inactive) | 0.547 | 5370 | 5500
CC#CCC(C)C(=O)/C=C/[C@@H]1[C@H]2C/C(=C/CCCC(=O)O)C[C@H]2C[C@H]1O (stereo not given in full) | 0.968 (inactive) | 3.57 | 5500 | 5680
CCCCC[C@H](O)/C=C/[C@@H]1[C@H](CCCCCCC(=O)O)[C@@H](O)C[C@H]1O | 0.957 (inactive) | 1.43 | 6250 | 6530

SMILES | fold change [1] | fold change [2] | cell count [3] | cell count [4]
O=C(c1cccs1)c1ccc(OCCCO)c(Cl)c1Cl | 0.896 (inactive) | 0.529 | 5620 | 6270
CCCCC/C=C\C/C=C\C/C=C\C/C=C\CCCC(=O)NC[C@]1(C)CCC[C@]2(C)c3ccc(C(C)C)cc3CC[C@@H]12 | 0.99 (inactive) | 1.27 | 5530 | 5580
CCCCCCCCCCOc1ccc(OCC(=O)Cn2cc(C(=O)OC)c3cc(C(=O)O)ccc32)cc1 | 0.961 (inactive) | 0.386 | 6240 | 6490
CCCCCCCCCCCCCCCCOC[C@H](COP(=O)([O-])OCC[N+](C)(C)C)SC(C)=O | 0.92 (inactive) | 0.945 | 4720 | 5130
CCCCCC(=O)/C=C/[C@H]1[C@H](O)CC(=O)[C@@H]1CCCCCCC(=O)O | 1.03 (inactive) | 1.35 | 5840 | 5690
C#CCCCCCCCCCNC(=O)Oc1cccc(-c2cccc(C(N)=O)c2)c1 | 0.97 (inactive) | 1.13 | 5690 | 5860
CCCCCCCCCCCCCCCCCCCCCCCCC(=O)OC | 1.06 (inactive) | 0.88 | 6850 | 6470
CCCCCCCCCCCCCCCCCCCCCC(=O)NCCO | 1.03 (inactive) | 0.641 | 6180 | 5980
CCCCC[C@H](O)/C=C/[C@H]1CC[C@H](O)[C@@H]1C/C=C\CCCC(=O)O | 0.956 (inactive) | 1.76 | 6120 | 6400
C/C=C/C(=O)O[C@H](COCCCCCCCCCCCCCCCC)COP(=O)([O-])OCC[N+](C)(C)C | 0.851 (inactive) | 1.03 | 4860 | 5710
CCCCC[C@H](O)/C=C/[C@H]1C(=O)C[C@H](O)[C@@H]1C/C=C\CCCC(=O)OC | 0.892 (inactive) | 0.761 | 5010 | 5620
CCCCC/C=C\CCCCCCCCCCCCC(=O)O | 0.9 (inactive) | 1.51 | 4990 | 5540
C[n+]1ccc(/C=C/c2c[nH]c3ccccc23)cc1 | 1.05 (inactive) | 1.99 | 1600 | 1530
CCCCCCCCCCCCCCCCCCCCCCCCCCCCCCO | 0.965 (inactive) | 0.745 | 6130 | 6350
CC#CCC(C)[C@@H](O)/C=C/[C@@H]1[C@H]2C/C(=C\CCCC(=O)O)C[C@H]2C[C@H]1O (stereo not given in full) | 0.903 (inactive) | 1.4 | 4970 | 5500
CCCCC[C@H](O)/C=C/[C@H]1CCC(=O)[C@@H]1CCCCCCC(=O)O | 0.938 (inactive) | 1.33 | 5360 | 5720
CC(C)OC(=O)CCC/C=C\C[C@@H]1[C@@H](/C=C/C(F)(F)COc2ccccc2)[C@H](O)C[C@@H]1O | 1.05 (inactive) | 0.899 | 5900 | 5630
CCCCC(C)(C)[C@H](O)/C=C/[C@@H]1[C@@H](C/C=C\CCCC(=O)O)[C@@H](O)C[C@H]1O | 0.98 (inactive) | 1.24 | 5690 | 5800
C=C1C(=O)O[C@H](CCCCCCCC)[C@H]1C(=O)O | 1.04 (inactive) | 0.706 | 6150 | 5890
CCCCCCCOC(=O)Cc1c(C)n(C(=O)c2ccc(Cl)cc2)c2ccc(OC)cc12 | 0.949 (inactive) | 0.801 | 6160 | 6490

SMILES | fold change [1] | fold change [2] | cell count [3] | cell count [4]
O=C(NCCN1CCC(n2c(=O)[nH]c3cc(Cl)ccc32)CC1)c1ccc(F)cc1 | 0.968 (inactive) | 1.46 | 6040 | 6240
O=P(O)(O)O[C@H]1[C@H](O)[C@@H](O)[C@H](OP(=O)(O)O)[C@@H](OP(=O)(O)O)[C@H]1O | 1 (inactive) | 0.768 | 5340 | 5330
CC(C)CCC[C@@H](C)[C@H]1CC[C@H]2[C@@H]3CC(=O)[C@@]4(O)C[C@@H](O)CC[C@]4(C)[C@H]3CC[C@]12C | 0.89 (inactive) | 2.89 | 5340 | 6000
CCCCCCCCCCCCC/C=C/[C@H](O)[C@@H](CO)NC(=O)CCCCCCCCCCCCCCCCCCCCCCC | 0.979 (inactive) | 0.918 | 5890 | 6010
CCCCc1ccc(N=CNO)c(C)c1 | 1.01 (inactive) | 0.762 | 6020 | 5950
c1ccc(C(OC2CCN(CCCc3nn[nH]n3)CC2)c2ccccc2)cc1 | 0.935 (inactive) | 1.12 | 5840 | 6240
C[C@@H]1C[C@H]2O[C@@H]2/C=C\C=C\C(=O)Cc2c(Cl)c(O)cc(O)c2C(=O)O1 | 1.01 (inactive) | 1.3 | 2240 | 2220
CCCCCCCCCCCCC/C=C/[C@@H](O)[C@H](COP(=O)(O)O)NC(=O)CCCCCCC | 1.01 (inactive) | 0.912 | 5610 | 5550
CCCCCCCCCCCCCCCC(=O)OC[C@H](COP(=O)([O-])OCC[N+](C)(C)C)OC(=O)CCCC(=O)/C=C/C(=O)O | 1 (inactive) | 0.771 | 5760 | 5760
CCCCC[C@H](O)/C=C/[C@@H]1[C@@H](C/C=C\CCCC(=O)OC)[C@@H](O)C[C@H]1O | 0.963 (inactive) | 1.19 | 5860 | 6080
CC/C(=C\C(=N/O)C(N)=O)C(C)[N+](=O)[O-] (stereo not given) | 1.05 (inactive) | 1.1 | 6540 | 6230
CCCCCCCCCCCCCCCC(=O)OC[C@@H](O)COP(=O)([O-])OCC[N+](C)(C)C | 1.02 (inactive) | 1.32 | 5910 | 5770
CCN(CC)c1ccc(C2=C(Cl)C(=O)c3ncccc3C2=O)cc1 | 1.01 (inactive) | 1.74 | 4440 | 4390
CC(=O)O[C@@]12C[C@@H](C)[C@@]3(O)[C@@H](C=C(CO)C[C@]4(O)C(=O)C(C)=C[C@@H]34)[C@@H]1C2(C)C | 0.95 (inactive) | 1.47 | 5200 | 5470
CC(C)c1cc2c(c(O)c1O)C13CCCC(C)(C)C1CC2OC3=O (stereo not given) | 0.942 (inactive) | 1.02 | 5390 | 5730
CCCCCCCC/C=C\CCCCCCCCCCCC(=O)O | 1.01 (inactive) | 0.826 | 6030 | 5990
CCCCCCCC/C=C\CCCCCCCC(=O)Nc1c(C(C)C)cccc1C(C)C | 0.999 (inactive) | 0.853 | 5690 | 5700
CCCCC[C@H](O)/C=C/[C@H]1C2COC(C2)[C@@H]1C/C=C/CCCC(=O)O (stereo not given in full) | 0.903 (inactive) | 0.876 | 5790 | 6410
CCCCCCCCCCCCCCCC(=O)OC | 0.995 (inactive) | 0.98 | 5710 | 5750
CCOC(=O)c1c(Cc2cccc(Cl)c2)[nH]c2c1cc(O)c1ccccc12 | 0.954 (inactive) | 1.94 | 4980 | 5220
